# Experimental data as given in PubChem BioAssay AID2685 (National Center for Advancing Translational Sciences (NCATS), 2010).
# Among all 320,000 compounds or so, about 2,100 (0.66%) were called active. Roughly 53% stayed inconclusive and do not appear here. The call rests on the fitted dose curve; in most records, active means well fitted inhibition curve with a large enough effect in the signal ratio, with a control signal flat (not every such curve was filed as active); inconclusive means small, poorly fitted or top-dose-only effect, or effect the other way, or a change in a side signal; inactive means flat fitted curve, though single readings scatter; the % refers to the signal ratio. The list comes from a sample in which actives are over-represented; it also holds similar structures and randomly drawn compounds.
# Assay: qHTS Assay for Lipid Storage Modulators in Drosophila S3 Cells;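 on cell number change: cells counted by Cell Tracker Red CMTPX staining in the red channel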; on lipid storage change, negative = inhibition: on the % scale 0 is the no-effect control and ±100 the full control effect
# Details: BODIPY lipid droplet fluorescence, 18-24 h, cells fed with added oleic acid; cell number change: measured here: cell count max response; series mostly up to 46.1 µM; lipid storage change, negative = inhibition: at the top concentration
# Outline: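 Drosophila S3 cells got compounds at several concentrations plus oleic acid (400 uM solution). Laser-scanning cytometry with 488 nm excitation read lipid droplets at 500-530 nm and cells at 575-640 nm. Percent activity was relative to 20 uM Triacsin C.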
# Potency means the concentration at half of the fitted maximal effect.
Structure (SMILES),outcome,cell number change [%],"lipid storage change, negative = inhibition",Potency
CC(=O)N1N=C2C3CCN(CC3)C2C1c1ccccc1 (stereo unspecified),,1.69,-8.99% (inactive),
Cc1ccc(N)c(C(=O)c2ccccc2)c1,,-2.37,-10% (inactive),
CCCCOC(=O)C1=C(N)OC2=C(C(=O)CC(C)(C)C2)[C@]12C(=O)N(C)c1ccccc12,inactive,-14.5,,
CC(c1ccccc1)(c1ccccc1)c1ccncc1,,6.39,-0.155% (inactive),
COc1ccc(OC)c(-n2c(O)c(/C=C3\C=Nc4ccccc43)c(=O)[nH]c2=O)c1,,-0.708,-22.4% (inactive),
OC(c1ccccc1)(c1ccccc1)C1CCCN1 (stereo unspecified),,-1.52,2.1% (inactive),
C/C=C1/CC(C)C(C)(O)C(=O)OCC2CCN3CCC(OC1=O)C23 (stereo unspecified),,3.31,1.68% (inactive),
COc1ccc(CC(C)NC2CCCCCC2)cc1 (stereo unspecified),inactive,-21,,
CCOC(=O)c1c(C=O)c2ccccc2n1Cc1ccccc1,,3.55,17.4% (inactive),
O=C(COc1ccc(Cl)cc1)N(c1ccccc1Cl)C1CN2CCC1CC2 (stereo unspecified),,-2.19,17.1% (inactive),
C=CCn1c(O)c(C(C)=NCc2ccc3c(c2)OCO3)c(=O)[nH]c1=O,,5.5,-8.54% (inactive),
CCC1CCCCN1C(=O)Cn1c(=O)oc2ccccc21 (stereo unspecified),,,,1.46 µM (active)
CCOC(=O)C1(CCc2ccccc2)CCN(Cc2csc(C(C)=O)c2)CC1,,3.18,-8.12% (inactive),
CN1CCN(c2ccc(N)c(N3CCN(C)CC3)c2)CC1,inactive,19,,
COc1ccc2ccc(O)c(CN3CC=C(c4ccccc4)CC3)c2c1,,13.7,-22% (inactive),
O=C(CCN1C(=O)COc2ccccc21)N1CCC2(CC1)OCCO2,,1.47,2.07% (inactive),
[N-]=[N+]=NCc1cn2cccnc2n1,,-11.7,-11.6% (inactive),
COc1cccc(CNCCc2ccccc2)c1OC,,7.84,-9.36% (inactive),
CCN(CC)CCN=Cc1c(O)n(CCC2=CCCCC2)c(=O)[nH]c1=O,,11.2,,23.1 µM (active)
CN1C(=O)C(Cc2cccs2)C(=O)N(C)C1=O,,1.68,-6.34% (inactive),
FC(F)(F)c1ccccc1N1CC1c1ccncc1 (stereo unspecified),,-4.55,10.2% (inactive),
CN(C(=O)CNC(=O)OCc1ccccc1)c1ccc(Br)cc1C(=O)c1ccccc1Cl,,9.34,17.8% (inactive),

Structure (SMILES),outcome,cell number change [%],"lipid storage change, negative = inhibition",Potency
COc1cc(/C=C2\C(=O)NC(=O)N(c3ccc(C)cc3)C2=O)cc(OC)c1O,,15,-2.05% (inactive),
Cc1cc(O)c2c(c1)C(=O)C13C(=C2O)C(=O)[C@H]2[C@@H](O)[C@@H]1[C@H]1[C@H](O)[C@@H]3C(=O)C3=C(O)c4c(O)cc(C)cc4C(=O)C312 (stereo partly specified),,19.8,,9.2 µM (active)
Cc1ccccc1-n1c(/C=C/c2ccccn2)nc2ccccc2c1=O,,15.7,21.2% (inactive),
CCCCNC(=O)CN1C(=O)CN=C(c2ccccc2)c2ccccc21,,20.3,-1.07% (inactive),
CC(C(O)c1ccccc1)N(C)CCn1cnc2c1c(=O)n(C)c(=O)n2C (stereo unspecified),,3.11,16.1% (inactive),
CCCCCCN=C(C)c1c(O)n(CCCC)c(=O)[nH]c1=O,,0.489,13.5% (inactive),
NC(=O)CSc1nnc([C@@H](N)Cc2c[nH]c3ccccc23)o1,,,-10.3% (inactive),
O=C(c1cccc2ccccc12)C1CCCN(Cc2ccon2)C1 (stereo unspecified),,0.85,10.3% (inactive),
CC1(C)COC(Nc2ccc(Cl)cc2)=N1,,0.527,7.18% (inactive),
O[C@@H]1CCCC[C@H]1N1CCC(c2ccccc2)CC1,,,,-4.74%
CCOP(=O)(OCC)C(NC(=O)c1ccccc1)C(Cl)(Cl)Cl (stereo unspecified),,,2.82% (inactive),
COC(=O)C1=C(c2ccc(OC(F)(F)F)cc2)C[C@@H]2CC[C@H]1N2C(=O)NCCOc1ccccc1Cl,inactive,,,
COc1ccc(C(=O)N2CCCC2=O)cc1,,11.9,-10.4% (inactive),
COc1ccccc1C(=O)C1CCCN(Cc2cnc(C)s2)C1 (stereo unspecified),,3.73,2.31% (inactive),
CCOC(=O)c1cccc([P+](=O)O)c1,,4.86,3.53% (inactive),
COC(=O)C(O)(c1ccc(N(C)S(=O)(=O)c2ccccc2)cc1)C(F)(F)F (stereo unspecified),,-19.2,15.7% (inactive),
COC1CCCCC1NCCc1ccccc1 (stereo unspecified),,-9.24,-2.57% (inactive),
CN(C)c1ccc(NC(=O)CN2C(=O)CN=C(c3ccccc3)c3ccccc32)cc1,,-43.3,,10.3 µM (active)
Cc1ccccc1-n1c(O)c(/C=C/C=Nc2ccccc2)c(=O)[nH]c1=O,,,,7.31 µM (active)
OC1(CN2CCOCC2)C2CC3CC(C2)CC1C3 (stereo unspecified),,-6.79,,8.2 µM (active)
ClC(Cl)(Cl)c1ccccc1,,2.26,,0.58 µM (active)
Cc1ccc2c(c1)C1CN(C)CCC1N2C(=O)c1cccnc1Cl (stereo unspecified),,-4.72,7.31% (inactive),

Structure (SMILES),outcome,cell number change [%],"lipid storage change, negative = inhibition",Potency
O=P(O)(O)Cc1ccccc1OP(=O)(c1ccccc1)c1ccccc1,,-17.7,9.67% (inactive),
CCCCOC(=O)C1=C(N)OC2=C(C(=O)CCC2)[C@]12C(=O)N(C)c1ccccc12,,-3.29,,5.17 µM (active)
O=C(Nc1ccc(Cl)cc1C(=O)c1ccccc1Cl)c1ccco1,,-6.61,-1.31% (inactive),
COc1ccccc1CNCCc1ccc(F)cc1,,-5.32,-8.79% (inactive),
COc1ccc(C(=O)OC2C[C@H]3CC[C@H](C2)N3C)cc1OC (stereo partly specified),,,-1.64% (inactive),
Cc1cccc(-n2c(/C=C/c3ccc([N+](=O)[O-])o3)nc3ccccc3c2=O)c1,,9.44,,5.17 µM (active)
CCCCn1c(O)c(C(C)=NCCc2ccccc2)c(=O)[nH]c1=O,inactive,,,
COc1ccc(C2=NCC(=S)Nc3ccc(Cl)cc32)cc1Cl,,,13.5% (inactive),
COc1ccc2[nH]c(C)c(CCNCc3cc(OC)c4c(c3)OCO4)c2c1,inactive,11.1,,
CCN(CC)CCN=Cc1c(O)n(CCc2ccccc2)c(=O)[nH]c1=O,,12.9,2.23% (inactive),
CCCCn1c(O)c(C(CC)=Nc2ccc(C(=O)O)cc2)c(=O)[nH]c1=O,,5.66,5.22% (inactive),
CC1(O)CCN2C(=O)CCc3cccc1c32 (stereo unspecified),,-14.6,-0.531% (inactive),
COC(=O)C1=C(c2ccc(-c3ccccc3)c(F)c2)C[C@@H]2CC[C@H]1N2C(=O)NCCOc1ccccc1,inactive,-7.31,,
Cc1ccccc1-n1c(O)c(C(c2ccncc2)c2c(O)n(-c3ccccc3C)c(=O)[nH]c2=O)c(=O)[nH]c1=O,,5.35,-7.77% (inactive),
Cc1ccc(NP(=O)(Oc2ccccc2F)Oc2ccccc2F)cc1C,,-29.4,,32.6 µM (active)
O=P(O)(O)COc1ccccc1P(=O)(c1ccccc1)c1ccccc1,,,,16.4 µM (active)
CCOC(=O)c1cccc(-[n+]2c(-c3ccccc3)cc(-c3ccccc3)cc2-c2ccccc2)c1,,-29.7,,13 µM (active)
Cc1cc2oc(=O)cc(-c3cc4ccccc4o3)c2cc1OC(=O)N(C)C,,20.3,,18.4 µM (active)
COc1ccc(C(=O)C(C)(C)NO)cc1,,-1.48,,3.26 µM (active)
Cn1c(O)c(C=NC2CCN(Cc3ccccc3)CC2)c(=O)n(C)c1=O,,0.664,10.7% (inactive),
CN1C2CCC1CC(OC(=O)c1ccc(Cl)cc1)C2 (stereo unspecified),,1.41,6.86% (inactive),
O=C1NC(=O)N(Cc2cccs2)C(=O)/C1=C/c1ccc(N2CCOCC2)cc1,,-3.62,-2.73% (inactive),

Structure (SMILES),outcome,cell number change [%],"lipid storage change, negative = inhibition",Potency
O=C1NC(=O)N(c2ccc3c(c2)OCO3)C(=O)/C1=C\c1ccsc1,,-1.9,-2.55% (inactive),
O=C(c1ccc2c(=O)n(Cc3ccc4c(c3)OCO4)c(=S)[nH]c2c1)N1CCC2(CC1)OCCO2,,-17,-17.8% (inactive),
CS(=O)(=O)NCc1nnc2n1-c1ccc(Cl)cc1C(c1ccccc1)=NC2,,13.6,4.56% (inactive),
FC(F)(F)c1ccc(CNCCc2ccc3c(c2)OCO3)cc1,inactive,20.8,,
CN1CCN(c2ccc(NC(=O)C(C)(C)C)cc2)CC1,,-9.28,-5.61% (inactive),
O=C(Nc1ccc(Br)cc1)c1nn(C23CC4CC(CC(C4)C2)C3)cc1Br,,0.69,20.5% (inactive),
CCOP(=O)(OCC)C(NC(=O)c1ccccc1)=C(Cl)Cl,,12,0.618% (inactive),
O=c1[nH]c(=O)n(C2CCCCC2)c(O)c1C=NCCCn1ccnc1,inactive,17.5,,
COC(=O)C1=C(c2ccc3ccccc3c2)C[C@@H]2CC[C@H]1N2C(=O)NC1Cc2ccccc2C1,,-10.8,11.9% (inactive),
CCOC(=O)C1=C(N)OC2=C(C(=O)CCC2)[C@]12C(=O)N(CC(N)=O)c1ccccc12,,1.37,-8.73% (inactive),
CN(C)C(=O)Oc1cccc(NC(=O)N2CCOCC2)c1,,-25,-2.7% (inactive),
COC(=O)C1=CO[C@@H](C)[C@@H]2CN3CC[C@]4(C(=O)Nc5ccccc54)[C@@H]3C[C@H]12,,-15.3,-0.0503% (inactive),
O=c1[nH]c(=S)[nH]c(O)c1N=Nc1ccc(S(=O)(=O)N2CCOCC2)cc1,,8.05,-9.88% (inactive),
CCN(CC)CCN=Cc1c(O)n(C2CCCCCC2)c(=O)[nH]c1=O,,-10.3,,18.4 µM (active)
CCOC(=O)c1ccc(S(=O)(=O)n2c(=O)oc3ccccc32)cc1,,,,20.6 µM (active)
CCCCCCn1c(=O)c(C(=O)Nc2ccncc2)c(O)c2ccccc21,inactive,15.2,,
CCC1CCCCN1CC(=O)c1ccc(OC(F)F)cc1 (stereo unspecified),,2.66,1.27% (inactive),
COc1ccc(C(=O)C23CN4CN(CN(C4)C2)C3)cc1,,4.85,0.471% (inactive),
Cc1cc(/C=C2\C(=O)NC(=O)N(c3ccccc3)C2=O)c(C)n1-c1ccc(C(=O)O)c(Cl)c1,,-8.5,14.6% (inactive),
CN1C2CCC1CC(OC(=O)c1ccc(Cl)cc1)(C(=O)O)C2 (stereo unspecified),,-1.97,-7.26% (inactive),
